Read-out in one test: CD69, CD69 (gene 969)
Put plainly: BSK_SAg_CD69: BioMAP Diversity Plus: SAg Assay for CD69 Biomarker Activity (AID 2283089).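 As to AC50: cell surface CD69 protein quantified by ELISA with fluorescence detection.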 To be noted: primary human HUVEC with PBMC; actives raise or lower the signal. The method, boiled down: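 Primary human vascular co-culture (umbilical vein endothelium with peripheral blood mononuclear cells) exposed to test chemical for 24 h. CD69 levels quantified by fluorescence ELISA; DMSO served as negative control for bidirectional fitting.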

Read-out in test [1]: Monocyte Chemoattractant Protein-1 (MCP1), CCL2 (gene 6347)
The test is described as follows: BSK_SAg_MCP1: BioMAP Diversity Plus: SAg Assay for Monocyte Chemoattractant Protein-1 (MCP1) Biomarker Activity (AID 2283090). To be noted: primary human HUVEC with PBMC; actives raise or lower the signal. In outline: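 MCP-1 levels in the endothelial–PBMC SAg co-culture were quantified by ELISA at 24 h post-dosing; both increases and decreases versus DMSO scored. Cytotoxicity monitored by SRB total protein in parallel cultures.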

Read-out in test [2]: E-selectin (Homo sapiens) (UniProt P16581)
The test is described as follows: BSK_SAg_Eselectin: BioMAP Diversity Plus: SAg Assay for Eselectin Biomarker Activity (AID 2283091). To be noted: primary human HUVEC with PBMC; actives raise or lower the signal. In outline: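 Cell-surface E-selectin is read by ELISA at 24 h in the SAg co-culture of HUVEC and PBMC. Curves are fitted in both directions relative to DMSO. Parallel SRB total-protein staining tracks overt toxicity.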

Read-out in test [3]: Monokine induced gamma interferon (MIG), CXCL9 (gene 4283)
The test is described as follows: BSK_SAg_MIG: BioMAP Diversity Plus: SAg Assay for Monokine induced gamma interferon (MIG) Biomarker Activity (AID 2283092). To be noted: primary human HUVEC with PBMC; actives raise or lower the signal. The method, boiled down:
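Endothelial cells and PBMC were co-cultured, exposed to test chemicals, and sampled 24 h later. MIG was measured by ELISA, and responses were fitted in both directions relative to DMSO.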

A short description of test [4]: BSK_SAg_PBMCCytotoxicity: PBMC Cytotoxicity Assessment in the BioMAP Diversity Plus: SAg Assay (AID 2283093).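 Also: PBMC viability measured as Alamar Blue reduction fluorescence at 546/580 nm; fitted both ways against DMSO so a hit may be loss or gain of signal.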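 As to AC50: PBMC superantigen activated with SEB plus TSST-1 one hour after compound addition.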 To be noted: primary human HUVEC with PBMC. In outline:
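HUVEC/PBMC co-culture; PBMC exposed to chemical 1 h before SEB and TSST-1 activation (20 ng/mL each), incubated 90 h, then Alamar Blue 6 h, fluorescence 546/580 nm. Bidirectional fit versus DMSO baseline.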

Read-out in test [5]: Interleukin-8 (IL8), CXCL8 (gene 3576)
The test is described as follows: BSK_SAg_IL8: BioMAP Diversity Plus: SAg Assay for Interleukin-8 (IL8) Biomarker Activity (AID 2283094). To be noted: primary human HUVEC with PBMC; actives raise or lower the signal. In outline: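 In this co-culture of human umbilical vein endothelium with peripheral blood mononuclear cells, IL-8 is assayed by ELISA at 24 h. DMSO serves as baseline for bidirectional curve fitting.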

Test [6] can be described thus: BSK_SAg_Proliferation: Cell Proliferation Assessment in the BioMAP Diversity Plus: SAg Assay (AID 2283095).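 Also: relative cell number as total protein by SRB absorbance in sub-confluent culture.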 To be noted: primary human HUVEC with PBMC. The method, boiled down:
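Readout is SRB-stained protein (560 nm) in a primary human HUVEC and PBMC co-culture; sub-confluent cultures are read at 96 h. Activity is fitted bidirectionally using DMSO as baseline.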

Test [7] is described as follows: BSK_SAg_SRB: Viability Assessment in the BioMAP Diversity Plus: SAg Assay (AID 2283096).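 Also: cells read one day after compound addition; hits may be either gain or loss of signal compared with DMSO.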 To be noted: primary human HUVEC with PBMC. In outline: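 Human umbilical vein endothelial cells co-cultured with PBMC, read 24 h after compound dosing. Total protein measured by sulforhodamine B staining (0.1% SRB after 10% TCA fixation, absorbance 560 nm); bidirectional fit versus DMSO baseline.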

Test [8] addresses human CYP2D6, CYP2D6 (gene 1565) (UniProt P10635). The test is described as follows: NVS_ADME_hCYP2D6: NovaScreen (NVS) CYP450-related Enzyme Activity (ADME) Assay for human CYP2D6 (AID 2283107; active = hit-call score of the fitted dose curve at least 0.9, where 1 is the maximum). The method, boiled down:
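Fluorescence readout of recombinant CYP2D6 (insect-cell derived) activity after 1 h incubation with test chemical. Acetonitrile served as baseline, loss-of-signal direction. Single-concentration duplicate screening at 10 uM preceded concentration-response retesting.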

Test [9] concerns the target Cytochrome P450 2C19 (Homo sapiens) (UniProt P33261). The test is described as follows: NVS_ADME_hCYP2C19: NovaScreen (NVS) CYP450-related Enzyme Activity (ADME) Assay for human CYP2C19 (AID 2283113; active = hit-call score of the fitted dose curve at least 0.9, where 1 is the maximum;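 also: potency for inhibition seen as loss of fluorescent signal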). The method, boiled down:
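Compounds first screened in duplicate at 10 uM, then confirmed in concentration series. Insect-cell-expressed human CYP2C19 turned over a fluorogenic substrate, and fluorescence was read after 1 h. Inhibition taken as signal loss relative to acetonitrile.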

The target of test [10] is human CYP19A1, CYP19A1 (gene 1588) (UniProt P11511). The test is described as follows: NVS_ADME_hCYP19A1: NovaScreen (NVS) CYP450-related Enzyme Activity (ADME) Assay for human CYP19A1 (AID 2283098; active = hit-call score of the fitted dose curve at least 0.9, where 1 is the maximum). In outline:
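Recombinant enzyme in a cell-free format, read 0.5 h after dosing by fluorescence from a fluorogenic substrate. Loss of signal was fitted against acetonitrile as baseline. Primary screen in duplicate at 10 uM, actives then tested in concentration series.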

Test [11] concerns the target human CYP2A6, CYP2A6 (gene 1548) (UniProt P11509). The test is described as follows: NVS_ADME_hCYP2A6: NovaScreen (NVS) CYP450-related Enzyme Activity (ADME) Assay for human CYP2A6 (AID 2283099; active = hit-call score of the fitted dose curve at least 0.9, where 1 is the maximum). In outline:
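Compounds screened at 10 uM (duplicate) and, if active, titrated to a 20 uM top concentration against insect-cell-expressed CYP2A6. Loss of fluorescent product signal after 0.5 h, relative to acetonitrile baseline, indicates inhibition.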

Test [12] addresses human CYP2B6, CYP2B6 (gene 1555) (UniProt P20813). Put plainly: NVS_ADME_hCYP2B6: NovaScreen (NVS) CYP450-related Enzyme Activity (ADME) Assay for human CYP2B6 (AID 2283101; active = hit-call score of the fitted dose curve at least 0.9, where 1 is the maximum). The method, boiled down: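 Cell-free recombinant enzyme assay with a fluorogenic substrate; fluorescence intensity read 1 hour after dosing. Loss of signal relative to acetonitrile negative control indicates inhibition. Primary screen run in duplicate at 10 uM, actives then tested in concentration series.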

Test [13] has as its target Cytochrome P450 2C18 (Homo sapiens) (UniProt P33260). Put plainly: NVS_ADME_hCYP2C18: NovaScreen (NVS) CYP450-related Enzyme Activity (ADME) Assay for human CYP2C18 (AID 2283103). The method, boiled down: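 Cell-free recombinant human CYP2C18 with fluorogenic substrate; fluorescence intensity read 0.5 h after dosing. Single-point screen at 10 uM in duplicate, then concentration-response up to 20 uM; loss of signal fitted against acetonitrile baseline.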

Test [14] has as its target human CYP2C8, CYP2C8 (gene 1558) (UniProt P10632). The test is described as follows: NVS_ADME_hCYP2C8: NovaScreen (NVS) CYP450-related Enzyme Activity (ADME) Assay for human CYP2C8 (AID 2283104). In outline:
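Recombinant human CYP2C8 with fluorogenic substrate, 0.5 h, fluorescence intensity; signal loss fitted versus acetonitrile. Screened in duplicate at 10 uM, then actives run in concentration-response up to 20 uM.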

In test [15] the target is human CYP2J2, CYP2J2 (gene 1573) (UniProt P51589). The test is described as follows: NVS_ADME_hCYP2J2: NovaScreen (NVS) CYP450-related Enzyme Activity (ADME) Assay for human CYP2J2 (AID 2283106; active = hit-call score of the fitted dose curve at least 0.9, where 1 is the maximum). The method, boiled down:
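Cell-free assay of recombinant CYP2J2 with a fluorogenic substrate, read 1 h after dosing; loss of signal versus acetonitrile. Primary screen at 10 uM in duplicate, then concentration-response up to 20 uM for chemicals passing threshold (e.g., 30% inhibition).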

Usually AC50 stands for the concentration at which the activity in the assay is half-maximal.

Molecules are shown by their SMILES. Records with an inconclusive call do not appear. Calls of active or inactive are those of the source. The calls were made as follows, unless noted: active = hit-call score of the fitted dose curve at least 0.9, where 1 is the maximum; inactive = score below 0.9.

Sequence of E-selectin (Homo sapiens) (P16581 whole entry, looked up): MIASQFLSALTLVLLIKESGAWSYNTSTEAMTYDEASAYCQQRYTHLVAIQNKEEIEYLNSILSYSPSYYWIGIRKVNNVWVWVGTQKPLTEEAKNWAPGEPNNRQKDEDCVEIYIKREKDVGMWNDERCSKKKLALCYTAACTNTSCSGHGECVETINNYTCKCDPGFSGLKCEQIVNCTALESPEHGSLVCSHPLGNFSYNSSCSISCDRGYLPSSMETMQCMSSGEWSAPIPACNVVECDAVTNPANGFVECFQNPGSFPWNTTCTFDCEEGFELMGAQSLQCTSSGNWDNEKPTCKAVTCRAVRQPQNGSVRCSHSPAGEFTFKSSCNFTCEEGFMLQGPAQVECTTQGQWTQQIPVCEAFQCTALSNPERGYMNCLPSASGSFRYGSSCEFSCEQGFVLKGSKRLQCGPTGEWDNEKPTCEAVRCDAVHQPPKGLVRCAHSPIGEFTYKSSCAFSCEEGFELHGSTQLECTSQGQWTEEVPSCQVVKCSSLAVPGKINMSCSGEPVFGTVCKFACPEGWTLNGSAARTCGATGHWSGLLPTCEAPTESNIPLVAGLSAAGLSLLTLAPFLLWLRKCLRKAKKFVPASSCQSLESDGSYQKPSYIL
Sequence of human CYP2D6, CYP2D6 (gene 1565) (P10635 whole entry, looked up): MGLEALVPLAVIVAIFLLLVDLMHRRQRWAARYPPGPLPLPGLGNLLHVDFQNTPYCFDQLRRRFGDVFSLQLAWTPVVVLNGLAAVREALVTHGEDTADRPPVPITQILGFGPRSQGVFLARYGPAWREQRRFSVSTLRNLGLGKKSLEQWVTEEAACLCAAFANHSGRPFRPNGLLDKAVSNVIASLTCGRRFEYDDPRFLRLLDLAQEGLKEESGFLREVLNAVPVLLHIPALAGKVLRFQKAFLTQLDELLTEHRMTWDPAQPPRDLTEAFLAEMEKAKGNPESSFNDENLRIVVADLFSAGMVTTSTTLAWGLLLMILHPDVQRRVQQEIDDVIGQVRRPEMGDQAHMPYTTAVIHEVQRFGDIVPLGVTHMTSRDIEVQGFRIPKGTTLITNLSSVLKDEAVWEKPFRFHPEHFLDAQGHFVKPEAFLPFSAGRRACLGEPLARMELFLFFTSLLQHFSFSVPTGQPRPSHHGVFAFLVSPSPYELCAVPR
Sequence of human CYP2B6, CYP2B6 (gene 1555) (P20813 whole entry, looked up): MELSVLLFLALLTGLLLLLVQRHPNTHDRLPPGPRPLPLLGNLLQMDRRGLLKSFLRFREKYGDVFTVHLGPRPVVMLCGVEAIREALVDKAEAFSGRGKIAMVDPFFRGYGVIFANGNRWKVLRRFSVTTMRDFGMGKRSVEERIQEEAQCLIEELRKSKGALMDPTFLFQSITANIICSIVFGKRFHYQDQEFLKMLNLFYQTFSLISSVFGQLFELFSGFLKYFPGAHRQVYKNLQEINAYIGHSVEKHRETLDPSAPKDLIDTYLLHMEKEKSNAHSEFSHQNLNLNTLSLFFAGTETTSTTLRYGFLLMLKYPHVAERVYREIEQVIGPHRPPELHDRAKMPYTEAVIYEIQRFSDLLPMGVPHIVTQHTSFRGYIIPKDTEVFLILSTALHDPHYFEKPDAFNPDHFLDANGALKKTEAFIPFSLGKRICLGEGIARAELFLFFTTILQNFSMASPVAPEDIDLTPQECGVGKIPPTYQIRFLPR
Sequence of Cytochrome P450 2C18 (Homo sapiens) (P33260 whole entry, looked up): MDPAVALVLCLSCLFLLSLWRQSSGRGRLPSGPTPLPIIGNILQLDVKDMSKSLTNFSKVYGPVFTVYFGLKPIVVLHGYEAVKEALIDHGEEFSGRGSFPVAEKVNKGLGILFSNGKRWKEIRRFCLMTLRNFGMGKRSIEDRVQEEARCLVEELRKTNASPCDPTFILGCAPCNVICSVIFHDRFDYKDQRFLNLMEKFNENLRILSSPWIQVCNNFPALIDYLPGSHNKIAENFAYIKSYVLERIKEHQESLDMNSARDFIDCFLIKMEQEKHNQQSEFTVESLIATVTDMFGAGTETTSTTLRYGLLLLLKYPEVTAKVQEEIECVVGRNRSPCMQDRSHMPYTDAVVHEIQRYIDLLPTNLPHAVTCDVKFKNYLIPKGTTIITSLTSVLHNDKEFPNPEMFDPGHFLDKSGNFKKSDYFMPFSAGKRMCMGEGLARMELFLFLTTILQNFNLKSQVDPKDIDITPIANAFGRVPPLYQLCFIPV
Sequence of human CYP19A1, CYP19A1 (gene 1588) (P11511 whole entry, looked up): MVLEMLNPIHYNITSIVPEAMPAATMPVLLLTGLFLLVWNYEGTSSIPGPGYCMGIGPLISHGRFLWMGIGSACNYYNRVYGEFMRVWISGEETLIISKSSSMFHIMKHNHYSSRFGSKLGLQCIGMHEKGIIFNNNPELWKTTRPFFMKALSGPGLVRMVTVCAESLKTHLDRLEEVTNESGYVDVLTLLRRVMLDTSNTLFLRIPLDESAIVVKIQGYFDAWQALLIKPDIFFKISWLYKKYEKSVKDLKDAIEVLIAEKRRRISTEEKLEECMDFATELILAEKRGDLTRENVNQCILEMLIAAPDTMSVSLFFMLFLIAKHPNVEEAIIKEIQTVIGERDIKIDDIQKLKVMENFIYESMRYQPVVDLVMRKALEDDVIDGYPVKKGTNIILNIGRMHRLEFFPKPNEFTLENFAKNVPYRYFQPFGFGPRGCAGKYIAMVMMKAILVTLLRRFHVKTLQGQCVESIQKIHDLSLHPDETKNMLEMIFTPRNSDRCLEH
Sequence of human CYP2J2, CYP2J2 (gene 1573) (P51589 whole entry, looked up): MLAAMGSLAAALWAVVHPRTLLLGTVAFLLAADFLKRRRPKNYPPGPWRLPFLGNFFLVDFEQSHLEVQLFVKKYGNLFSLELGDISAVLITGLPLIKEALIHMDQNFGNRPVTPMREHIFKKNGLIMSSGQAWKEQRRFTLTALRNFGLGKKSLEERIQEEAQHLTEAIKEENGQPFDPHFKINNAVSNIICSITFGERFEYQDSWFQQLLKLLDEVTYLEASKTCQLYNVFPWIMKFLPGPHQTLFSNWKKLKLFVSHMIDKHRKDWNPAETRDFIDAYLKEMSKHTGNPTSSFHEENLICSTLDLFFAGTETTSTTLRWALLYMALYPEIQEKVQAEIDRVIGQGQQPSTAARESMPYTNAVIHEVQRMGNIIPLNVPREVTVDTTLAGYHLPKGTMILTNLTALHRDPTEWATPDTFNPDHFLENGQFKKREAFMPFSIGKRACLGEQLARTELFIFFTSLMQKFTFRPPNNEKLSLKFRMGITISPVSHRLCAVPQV
Sequence of human CYP2A6, CYP2A6 (gene 1548) (P11509 whole entry, looked up): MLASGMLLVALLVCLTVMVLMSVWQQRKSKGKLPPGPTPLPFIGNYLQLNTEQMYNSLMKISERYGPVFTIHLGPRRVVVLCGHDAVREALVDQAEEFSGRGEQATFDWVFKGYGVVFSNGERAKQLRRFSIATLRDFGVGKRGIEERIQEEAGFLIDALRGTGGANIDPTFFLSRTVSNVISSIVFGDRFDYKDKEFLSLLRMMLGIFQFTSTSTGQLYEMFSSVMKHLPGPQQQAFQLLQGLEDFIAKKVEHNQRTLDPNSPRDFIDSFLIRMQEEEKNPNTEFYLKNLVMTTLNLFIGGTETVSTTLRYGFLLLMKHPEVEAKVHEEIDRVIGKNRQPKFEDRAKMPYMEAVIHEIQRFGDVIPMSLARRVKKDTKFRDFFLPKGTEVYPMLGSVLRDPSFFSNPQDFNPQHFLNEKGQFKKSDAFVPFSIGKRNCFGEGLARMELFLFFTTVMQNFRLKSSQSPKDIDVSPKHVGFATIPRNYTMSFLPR
Sequence of human CYP2C8, CYP2C8 (gene 1558) (P10632 whole entry, looked up): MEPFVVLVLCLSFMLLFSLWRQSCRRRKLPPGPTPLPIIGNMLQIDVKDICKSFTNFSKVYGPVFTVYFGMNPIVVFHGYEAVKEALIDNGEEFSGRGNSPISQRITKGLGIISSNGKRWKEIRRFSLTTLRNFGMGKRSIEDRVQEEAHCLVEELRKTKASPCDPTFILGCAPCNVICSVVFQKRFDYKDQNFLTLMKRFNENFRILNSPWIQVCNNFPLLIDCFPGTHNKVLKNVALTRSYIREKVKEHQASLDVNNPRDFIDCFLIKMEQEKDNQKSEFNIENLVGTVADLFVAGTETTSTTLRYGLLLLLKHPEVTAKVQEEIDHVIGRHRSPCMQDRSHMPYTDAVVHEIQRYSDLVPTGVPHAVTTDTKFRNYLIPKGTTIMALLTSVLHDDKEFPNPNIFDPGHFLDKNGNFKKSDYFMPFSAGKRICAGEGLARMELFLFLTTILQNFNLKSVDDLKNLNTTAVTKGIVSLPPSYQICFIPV

Regarding `COc1cc(Cl)c(OC)cc1Cl`, the outcome in the test with CD69, CD69 (gene 969) is “inactive”; in test [1], “inactive”; in test [2], “inactive”; in [3], “inactive”; in test [4], “inactive”; in test [5], “inactive”. For the same compound, the outcome in test [6] and in test [7] was inactive.
`Nc1c(Cl)c(F)nc(OCC(=O)O)c1Cl`: the outcome was “inactive” with CD69, CD69 (gene 969); “inactive” in test [1]; “inactive” in test [2]; “inactive” in [3]; “inactive” in test [4]; “inactive” in test [6]. Besides, the outcome in test [7] was inactive.
On to `Cc1ccc(N=CN(C)C=Nc2ccc(C)cc2C)c(C)c1`, for which the AC50 in the test with CD69, CD69 (gene 969) is 31.5 µM (active); in [1] it was 30.9 µM (active); in [2], 26.5 µM (active); in test [3] it was 30.7 µM (active); in test [4], 34.9 µM (active); in [6] it was 21.7 µM (active). The AC50 in test [7] is 33.2 µM (active); in test [9], 5.27 µM (active). In addition, the result in test [5] and in test [8] was inactive.
With `O=C(O)c1c(Cl)ccc2cc(Cl)cnc12`, the outcome was “inactive” in the test with CD69, CD69 (gene 969); “inactive” in test [1]; “inactive” in [2]; “inactive” in test [3]; “inactive” in test [4]; “inactive” in test [5]. Besides, the outcome in test [6] and in test [7] was inactive.
In the case of `Clc1nc(Cl)nc(Nc2ccccc2Cl)n1`, the outcome in the test with CD69, CD69 (gene 969) was “inactive”; in [1] it was “inactive”; in test [2], “inactive”; in test [3], “inactive”; in test [4], “inactive”; in test [6] it was “inactive”. Besides, in [7], the result was inactive.
On to `CSC(=O)c1c(C(F)F)nc(C(F)(F)F)c(C(=O)SC)c1CC(C)C`, for which the outcome with CD69, CD69 (gene 969) was “inactive”; in [3] it was “inactive”. Further, the AC50 in test [1] is 13.9 µM (active); in test [2] it was 13.1 µM (active); in test [4] it was 27.6 µM (active); in test [5] it was 12.7 µM (active); in [6], 28.6 µM (active); in test [7], 14.6 µM (active). For the same compound, the figures for the AC50 in test [8] and in test [9] were 6.58 µM (active) and 7.01 µM (active), respectively.
Consider `COP(=S)(OC)Oc1ccc([N+](=O)[O-])c(C)c1`, for which the AC50 in the test with CD69, CD69 (gene 969) was 37 µM (active); in test [2], 29.6 µM (active); in test [5], 29.6 µM (active); in test [6] it was 24.9 µM (active); in test [11], 1.98 µM (active); in test [12], 1.3 µM (active). The concentration at half-maximal activity (AC50) in test [13] is 2.31 µM (active); in test [15] it was 0.612 µM (active); in test [8], 4.59 µM (active); in [9], 0.168 µM (active). The result in test [1], in test [3], in test [4], in [7], in test [10] and in [14] was inactive.
`CCSC(=O)N1CCCCCC1`: the outcome with CD69, CD69 (gene 969) was “inactive”; in test [1], “inactive”; in test [2] it was “inactive”; in [3] it was “inactive”; in test [4], “inactive”; in test [5], “inactive”. The result in test [6] and in test [7] was inactive.
For the compound `COC(=O)c1c(C(F)F)nc(C(F)(F)F)c(C2=NCCS2)c1CC(C)C`, the outcome with CD69, CD69 (gene 969) was “inactive”; in [1] it was “inactive”; in test [3], “inactive”; in test [5], “inactive”. Moreover, the AC50 in [2] is 20 µM (active); in test [4], 12.1 µM (active); in test [6], 14.6 µM (active); in [7], 32.5 µM (active); in test [12] it was 5.93 µM (active); in test [13], 1.88 µM (active). The AC50 in test [9] was 1.27 µM (active).

(Values after PubChem BioAssay (EPA / NIEHS).)
